Assays:
Assay in all cases: log2 ratio of Biotin-Ahx-Ub-VS probe labelling (fragment/DMSO); higher = less target engagement (more negative = stronger competition), active = hit call of the paper (q ≤ 0.05, log2 ratio ≤ -1)
Conditions in all cases: compound concentration: 200 uM; treatment time: 3 h
USP19 = molecular target: T1, USP19 (UniProt O94966)
T1 sequence (whole entry): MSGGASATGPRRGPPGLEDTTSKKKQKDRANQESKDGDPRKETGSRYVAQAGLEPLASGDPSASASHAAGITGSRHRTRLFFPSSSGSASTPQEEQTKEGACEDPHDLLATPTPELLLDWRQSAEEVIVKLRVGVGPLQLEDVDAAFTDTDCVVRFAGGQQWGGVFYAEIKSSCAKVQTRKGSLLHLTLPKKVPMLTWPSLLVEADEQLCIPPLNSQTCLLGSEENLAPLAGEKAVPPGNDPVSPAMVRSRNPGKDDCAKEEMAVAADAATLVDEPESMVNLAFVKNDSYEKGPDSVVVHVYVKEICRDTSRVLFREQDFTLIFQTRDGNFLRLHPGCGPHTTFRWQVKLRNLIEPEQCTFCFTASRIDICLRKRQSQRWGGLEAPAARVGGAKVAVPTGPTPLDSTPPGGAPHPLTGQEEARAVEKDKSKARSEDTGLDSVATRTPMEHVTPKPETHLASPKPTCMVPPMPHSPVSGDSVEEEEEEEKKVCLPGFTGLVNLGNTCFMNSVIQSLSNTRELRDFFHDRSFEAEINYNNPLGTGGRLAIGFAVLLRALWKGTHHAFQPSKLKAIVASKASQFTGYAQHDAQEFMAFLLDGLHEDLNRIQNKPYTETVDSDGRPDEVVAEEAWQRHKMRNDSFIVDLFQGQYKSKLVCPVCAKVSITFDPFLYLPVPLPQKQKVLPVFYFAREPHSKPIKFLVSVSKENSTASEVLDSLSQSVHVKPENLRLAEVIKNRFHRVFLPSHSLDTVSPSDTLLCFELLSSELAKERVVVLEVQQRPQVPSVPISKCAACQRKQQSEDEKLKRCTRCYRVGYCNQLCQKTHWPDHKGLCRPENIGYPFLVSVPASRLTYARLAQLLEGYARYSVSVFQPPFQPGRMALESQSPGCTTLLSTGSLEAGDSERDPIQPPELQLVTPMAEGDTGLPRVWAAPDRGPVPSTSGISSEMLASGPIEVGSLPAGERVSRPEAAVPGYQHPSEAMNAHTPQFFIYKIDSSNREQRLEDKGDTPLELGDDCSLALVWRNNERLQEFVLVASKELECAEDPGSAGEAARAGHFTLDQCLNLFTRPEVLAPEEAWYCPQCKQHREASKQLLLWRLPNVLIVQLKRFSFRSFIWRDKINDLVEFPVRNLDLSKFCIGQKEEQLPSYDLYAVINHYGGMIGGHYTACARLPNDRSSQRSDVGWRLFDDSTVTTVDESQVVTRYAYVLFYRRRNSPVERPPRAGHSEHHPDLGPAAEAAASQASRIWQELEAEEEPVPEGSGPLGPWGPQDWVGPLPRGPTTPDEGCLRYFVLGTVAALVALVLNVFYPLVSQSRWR
In short: (§1)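 Each value is an average log2 ratio of fragment to vehicle, tested by unpaired t-test. The underlying Spectronaut label-free quantities were global-median-normalised, and only proteins with ≥2 unique peptides were included. Triplicate HEK293T lysate samples (495 µg) were exposed to fragment at 200 µM or vehicle for 3 h, then to Biotin-Ahx-Ub-VS at 0.5 µM final for 1 h, before NeutrAvidin enrichment of labelled DUBs, LysC and trypsin digestion, and diaPASEF LC-MS/MS.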

USP24 = USP24 (UniProt Q9UPU5)
Chain of USP24 (Q9UPU5 whole entry): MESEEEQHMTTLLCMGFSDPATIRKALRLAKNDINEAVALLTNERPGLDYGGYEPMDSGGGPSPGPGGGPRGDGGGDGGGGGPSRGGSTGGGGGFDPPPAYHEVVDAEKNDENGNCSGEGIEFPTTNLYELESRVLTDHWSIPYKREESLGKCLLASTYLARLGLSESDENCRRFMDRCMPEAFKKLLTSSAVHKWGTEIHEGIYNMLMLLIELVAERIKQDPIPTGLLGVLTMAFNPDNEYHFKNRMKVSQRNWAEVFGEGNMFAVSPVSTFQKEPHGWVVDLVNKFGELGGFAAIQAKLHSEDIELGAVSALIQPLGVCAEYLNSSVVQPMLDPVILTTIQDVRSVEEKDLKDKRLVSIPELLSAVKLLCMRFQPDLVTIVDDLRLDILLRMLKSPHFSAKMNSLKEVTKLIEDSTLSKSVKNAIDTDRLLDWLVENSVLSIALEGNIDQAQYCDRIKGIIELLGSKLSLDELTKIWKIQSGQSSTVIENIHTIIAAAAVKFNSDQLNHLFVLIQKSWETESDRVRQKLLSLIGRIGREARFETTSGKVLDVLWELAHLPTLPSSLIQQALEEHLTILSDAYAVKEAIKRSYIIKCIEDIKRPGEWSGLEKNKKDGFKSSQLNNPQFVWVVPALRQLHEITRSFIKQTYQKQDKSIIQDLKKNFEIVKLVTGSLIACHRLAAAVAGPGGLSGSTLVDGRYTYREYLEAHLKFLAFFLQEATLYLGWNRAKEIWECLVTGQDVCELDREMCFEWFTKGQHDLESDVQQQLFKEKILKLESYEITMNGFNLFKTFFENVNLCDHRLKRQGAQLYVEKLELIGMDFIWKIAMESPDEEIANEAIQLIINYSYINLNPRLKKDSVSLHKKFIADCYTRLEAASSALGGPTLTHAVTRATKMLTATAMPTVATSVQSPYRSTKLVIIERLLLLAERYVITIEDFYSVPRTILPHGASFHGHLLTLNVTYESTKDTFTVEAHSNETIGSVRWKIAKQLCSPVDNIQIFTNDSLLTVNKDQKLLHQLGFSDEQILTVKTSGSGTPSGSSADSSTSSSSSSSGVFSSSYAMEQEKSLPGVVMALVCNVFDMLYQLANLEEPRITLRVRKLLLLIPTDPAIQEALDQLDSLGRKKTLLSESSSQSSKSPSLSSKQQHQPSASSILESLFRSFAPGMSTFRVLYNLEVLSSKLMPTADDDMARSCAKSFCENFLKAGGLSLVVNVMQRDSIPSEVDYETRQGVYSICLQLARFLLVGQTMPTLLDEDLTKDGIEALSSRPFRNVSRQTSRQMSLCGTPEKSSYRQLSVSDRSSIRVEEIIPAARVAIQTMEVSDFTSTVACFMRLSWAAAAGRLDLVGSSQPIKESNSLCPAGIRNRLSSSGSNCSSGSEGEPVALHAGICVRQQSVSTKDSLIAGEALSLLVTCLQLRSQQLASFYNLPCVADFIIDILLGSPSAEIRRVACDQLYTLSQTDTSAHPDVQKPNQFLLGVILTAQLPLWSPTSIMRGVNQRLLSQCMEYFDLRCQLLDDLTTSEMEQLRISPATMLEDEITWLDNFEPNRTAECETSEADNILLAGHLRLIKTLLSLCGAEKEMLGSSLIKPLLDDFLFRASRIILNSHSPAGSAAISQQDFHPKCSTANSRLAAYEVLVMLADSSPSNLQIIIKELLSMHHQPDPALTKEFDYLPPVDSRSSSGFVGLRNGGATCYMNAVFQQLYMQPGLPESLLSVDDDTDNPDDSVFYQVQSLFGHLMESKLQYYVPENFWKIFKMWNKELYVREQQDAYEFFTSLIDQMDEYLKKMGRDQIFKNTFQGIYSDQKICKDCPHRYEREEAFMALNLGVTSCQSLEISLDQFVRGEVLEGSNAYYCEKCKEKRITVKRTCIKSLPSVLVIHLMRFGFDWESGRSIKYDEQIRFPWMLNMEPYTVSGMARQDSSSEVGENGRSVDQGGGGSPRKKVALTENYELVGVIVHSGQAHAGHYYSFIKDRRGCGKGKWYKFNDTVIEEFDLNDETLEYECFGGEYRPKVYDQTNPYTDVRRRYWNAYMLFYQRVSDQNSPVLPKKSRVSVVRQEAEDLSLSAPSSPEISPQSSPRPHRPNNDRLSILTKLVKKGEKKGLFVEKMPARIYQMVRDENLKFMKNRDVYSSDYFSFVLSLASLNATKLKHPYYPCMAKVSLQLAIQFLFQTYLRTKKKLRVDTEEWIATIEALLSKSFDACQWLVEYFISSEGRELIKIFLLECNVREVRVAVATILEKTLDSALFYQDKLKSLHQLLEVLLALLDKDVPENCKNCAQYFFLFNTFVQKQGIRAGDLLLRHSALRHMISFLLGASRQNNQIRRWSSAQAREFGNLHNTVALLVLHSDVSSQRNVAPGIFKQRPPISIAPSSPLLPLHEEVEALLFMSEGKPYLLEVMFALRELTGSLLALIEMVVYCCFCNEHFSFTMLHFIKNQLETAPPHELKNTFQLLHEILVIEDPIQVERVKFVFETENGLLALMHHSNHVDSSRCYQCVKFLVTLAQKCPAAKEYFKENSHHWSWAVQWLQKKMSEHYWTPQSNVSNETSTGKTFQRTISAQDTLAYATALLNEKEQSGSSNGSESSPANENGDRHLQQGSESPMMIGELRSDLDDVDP
In short: as §1

USP25 = molecular target: T2, USP25 (UniProt Q9UHP3)
T2 sequence (whole entry): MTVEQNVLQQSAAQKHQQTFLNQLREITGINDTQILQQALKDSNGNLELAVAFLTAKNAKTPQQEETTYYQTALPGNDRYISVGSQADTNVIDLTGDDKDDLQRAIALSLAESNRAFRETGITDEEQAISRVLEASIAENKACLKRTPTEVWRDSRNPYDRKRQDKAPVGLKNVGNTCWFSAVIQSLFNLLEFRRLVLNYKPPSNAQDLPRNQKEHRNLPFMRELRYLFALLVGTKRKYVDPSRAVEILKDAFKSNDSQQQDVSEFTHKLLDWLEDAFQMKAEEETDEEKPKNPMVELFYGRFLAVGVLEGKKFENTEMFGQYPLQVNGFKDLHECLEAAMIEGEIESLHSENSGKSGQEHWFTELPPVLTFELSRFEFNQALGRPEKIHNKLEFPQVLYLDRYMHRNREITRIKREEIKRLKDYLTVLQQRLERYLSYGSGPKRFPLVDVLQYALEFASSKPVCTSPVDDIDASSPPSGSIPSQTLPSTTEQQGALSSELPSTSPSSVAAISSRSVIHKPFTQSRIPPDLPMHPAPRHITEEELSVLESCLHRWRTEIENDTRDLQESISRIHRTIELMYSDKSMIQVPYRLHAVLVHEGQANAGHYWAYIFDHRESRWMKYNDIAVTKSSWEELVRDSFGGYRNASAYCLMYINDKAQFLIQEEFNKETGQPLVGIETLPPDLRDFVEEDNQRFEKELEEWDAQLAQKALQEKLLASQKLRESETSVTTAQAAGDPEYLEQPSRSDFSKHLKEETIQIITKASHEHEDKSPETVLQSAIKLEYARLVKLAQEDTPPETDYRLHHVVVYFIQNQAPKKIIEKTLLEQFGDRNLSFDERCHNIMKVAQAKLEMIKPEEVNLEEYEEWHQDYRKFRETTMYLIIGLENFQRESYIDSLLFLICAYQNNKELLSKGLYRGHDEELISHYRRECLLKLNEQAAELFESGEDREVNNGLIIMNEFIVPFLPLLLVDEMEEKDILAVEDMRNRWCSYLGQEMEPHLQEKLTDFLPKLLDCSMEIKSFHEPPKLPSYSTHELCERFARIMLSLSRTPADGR
In short: as §1

USP28 = molecular target: T3, USP28 (UniProt Q96RU2)
T3 sequence (whole entry): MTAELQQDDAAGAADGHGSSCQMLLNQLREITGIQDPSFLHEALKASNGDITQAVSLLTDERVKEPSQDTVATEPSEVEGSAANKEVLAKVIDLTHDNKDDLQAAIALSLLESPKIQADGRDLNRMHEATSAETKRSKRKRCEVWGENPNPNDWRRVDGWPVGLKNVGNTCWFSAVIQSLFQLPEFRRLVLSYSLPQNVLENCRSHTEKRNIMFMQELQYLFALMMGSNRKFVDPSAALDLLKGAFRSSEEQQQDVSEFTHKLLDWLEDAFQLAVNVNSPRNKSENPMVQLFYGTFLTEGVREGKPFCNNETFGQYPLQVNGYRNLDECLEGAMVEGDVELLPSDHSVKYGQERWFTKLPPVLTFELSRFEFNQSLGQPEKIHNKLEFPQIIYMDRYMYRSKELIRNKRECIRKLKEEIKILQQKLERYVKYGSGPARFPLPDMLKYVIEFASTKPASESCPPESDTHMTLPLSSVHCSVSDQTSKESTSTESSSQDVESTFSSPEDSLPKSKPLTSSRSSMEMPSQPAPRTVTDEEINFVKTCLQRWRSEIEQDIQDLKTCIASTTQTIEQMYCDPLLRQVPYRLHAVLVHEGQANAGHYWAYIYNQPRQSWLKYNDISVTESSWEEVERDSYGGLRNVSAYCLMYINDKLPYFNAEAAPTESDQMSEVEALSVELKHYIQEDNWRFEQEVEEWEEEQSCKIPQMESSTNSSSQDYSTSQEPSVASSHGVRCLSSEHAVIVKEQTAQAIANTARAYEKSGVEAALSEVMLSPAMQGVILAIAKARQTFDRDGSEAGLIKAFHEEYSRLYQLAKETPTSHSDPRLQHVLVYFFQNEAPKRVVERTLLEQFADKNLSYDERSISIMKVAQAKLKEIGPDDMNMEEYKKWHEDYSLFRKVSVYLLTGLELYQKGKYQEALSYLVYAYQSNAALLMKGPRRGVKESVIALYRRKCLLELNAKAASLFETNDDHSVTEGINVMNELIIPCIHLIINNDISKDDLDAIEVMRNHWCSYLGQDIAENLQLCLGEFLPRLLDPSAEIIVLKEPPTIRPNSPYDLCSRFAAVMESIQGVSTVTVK
In short: as §1

Measured: log2 ratio of Biotin-Ahx-Ub-VS probe labelling

COCC1C=CCCN1C(=O)CCl (centres undefined)
inactive: USP19 -0.24 | USP24 -0.137 | USP25 -0.32 | USP28 -0.342
